The source made the active and inactive calls.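 The calls were made as follows, unless noted: active = inhibition of the reporter signal at or above 50%; inactive = inhibition below 50%.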
Tests used:
[1] = inhibitors of TNFa-induced NFkB p65 translocation, primary screen, imaging, HUVEC, MLSMR starter and 10KST1 sets (AID 438;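 active = inhibition above 20% together with a positive visual image hit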;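 also: compound added about 3h40 before a 20 min TNFalpha stimulation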;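 as to inhibition: signal is the nuclear over cytoplasmic p65 intensity ratio per well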); conditions: HUVEC TNFa-induced p65 nuclear translocation; cell count: measured here: nuclei count (cytotoxicity indicator), at 2.08 µM; inhibition: at 2 µM, stronger effect = higher value, 0% TNFa-plus-vehicle, 100% no-TNFa wells
[2] = inhibitors of mutant huntingtin aggregation, primary screen, imaging, exon1htt(103Q)mCFP cells, high-content imaging (AID 483;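 active = visual image review flags a hit and inhibition of aggregation exceeds 20%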;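 also: compound exposure lasted 3 days before fixation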;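 as to nuclei count: percent of the per-plate median nuclei count of sample wells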); conditions: exon1htt(103Q)mCFP cell line, aggregate imaging, at 2 µM; inhibition of aggregation: stronger effect = higher value; nuclei count: measured here: cell count, toxicity
[3] = inhibitors of E-selectin induction by TNFa, primary screen, imaging, HUVEC, immunofluorescence, MLSMR starter and 10KST1 sets (AID 487;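 active = visually confirmed hit in the image check and inhibition above 20%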;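 as to inhibition: signal is fraction of cell area covered by stained E-selectin grains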;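 as to nuclei count: 100% = median nuclei count of all wells on the same plate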); conditions: HUVEC TNFalpha-induced E-selectin immunofluorescence imaging, at 2 µM; inhibition: stronger effect = higher value; nuclei count: measured here: cell number, toxicity
[4] = molecular target: Voltage-gated potassium channel subunit beta-2 (Rattus norvegicus) (UniProt P62483); experiment: KvBeta enzyme negative modulators, primary screen, biochemical, NADPH fluorescence (AID 622;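 active = fluorescence slope higher than the sample average by over 3 SD, cut at about -0.22 in these data, passing the limit was not always enough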;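 also: slope of raw intensity against log time taken from 70 to 1610 s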); conditions: recombinant KvBeta, 4-cyanobenzaldehyde reduction, at 10 µM, stronger effect = higher value
[5] = molecular target: Voltage-gated potassium channel subunit beta-2 (Rattus norvegicus) (UniProt P62483); experiment: KvBeta positive modulators, primary screen, biochemical, NADPH fluorescence (AID 623;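 active = NADPH fluorescence slope more negative than the mean of all samples by about 3 SD, 99.7% confidence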;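 also: fluorescence intensity change per second fitted from 20 to 320 s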); conditions: Recombinant KvBeta, NADPH fluorescence decrease slope, 10 min; at 10 µM; stronger effect = lower value
[6] = molecular target: Alpha-2C adrenergic receptor (Homo sapiens) (UniProt P18825); experiment: modulators of alpha2C/GIRK thallium flux, primary screen, cell-based, HEK293 alpha2C/GIRK1/2 (AID 624;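 active = fluorescence slope after compound addition differing from the mean of all screened samples at 99.7% confidence, in either direction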;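 also: slope of fluorescence ratio to pre-addition baseline per second over 15 to 24 s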); conditions: thallium flux BTC fluorescence, at 10 µM, actives lie on both sides
[7] = inhibitors of Sendai virus-induced IRF3 signaling, primary screen, TLR/RLR signaling modifier project, cell-based, Sendai virus stimulus, luciferase, 10K MLSCN set (AID 602276;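 active = inhibition at or above 50% at 10 µM; inactive = inhibition below 50%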;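 also: firefly luciferase from ISG56 promoter only with Renilla not read in this screen; 0% = Sendai virus plus DMSO and 100% = medium plus DMSO without virus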); conditions: HEK293 RL24 IRF3 luciferase reporter, at 10 µM, stronger effect = higher value
[8] = inhibitors of poly I:C-induced TLR3 signaling, primary screen, cell-based, poly I:C stimulus, luciferase, 10K MLSCN set (AID 602277); conditions: HEK293-TLR3 RL24 IRF3 luciferase reporter, at 10 µM, stronger effect = higher value

Voltage-gated potassium channel subunit beta-2 (Rattus norvegicus), sequence (P62483 whole entry, looked up): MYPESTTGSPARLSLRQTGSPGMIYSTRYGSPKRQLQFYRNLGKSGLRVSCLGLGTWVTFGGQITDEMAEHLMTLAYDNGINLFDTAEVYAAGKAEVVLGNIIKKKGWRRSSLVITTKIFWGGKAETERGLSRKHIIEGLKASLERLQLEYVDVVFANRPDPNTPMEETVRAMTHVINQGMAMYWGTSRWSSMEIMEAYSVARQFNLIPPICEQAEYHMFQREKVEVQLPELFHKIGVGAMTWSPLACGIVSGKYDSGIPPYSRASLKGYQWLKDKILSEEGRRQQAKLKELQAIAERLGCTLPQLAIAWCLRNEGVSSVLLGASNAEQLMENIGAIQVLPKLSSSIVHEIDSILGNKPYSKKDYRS
Alpha-2C adrenergic receptor (Homo sapiens), sequence (P18825 whole entry, looked up): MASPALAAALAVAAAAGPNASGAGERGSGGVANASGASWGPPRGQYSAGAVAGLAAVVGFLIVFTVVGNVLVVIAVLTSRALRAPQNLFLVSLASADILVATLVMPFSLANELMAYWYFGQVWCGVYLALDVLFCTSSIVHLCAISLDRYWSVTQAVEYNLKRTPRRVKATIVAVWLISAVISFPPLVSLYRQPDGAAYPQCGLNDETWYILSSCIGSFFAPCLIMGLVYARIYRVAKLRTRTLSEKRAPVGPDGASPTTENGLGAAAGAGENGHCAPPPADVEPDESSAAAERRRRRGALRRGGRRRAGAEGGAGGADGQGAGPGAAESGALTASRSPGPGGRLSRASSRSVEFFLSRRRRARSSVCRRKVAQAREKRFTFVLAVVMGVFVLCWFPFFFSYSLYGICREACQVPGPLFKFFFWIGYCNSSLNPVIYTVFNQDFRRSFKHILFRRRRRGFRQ

| Compound | cell count [1] | inhibition [1] | inhibition of aggregation [2] | nuclei count [2] | inhibition [3] | nuclei count [3] | fluorescence slope [4] | NADPH fluorescence slope [5] | slope [6] | inhibition [7] | inhibition [8] |
| --- | --- | --- | --- | --- | --- | --- | --- | --- | --- | --- | --- |
| NC(=O)CN1C(=O)C(O)(CC(=O)c2ccccc2O)c2ccccc21 (centres undefined) | 641 | -0.3% (inactive) | -4.7% (inactive) | 122% | -65.3% (inactive) | 133% | -0.395 (inactive) | -4.6e-05 (inactive) | 0.00547 (inactive) | 12.7% (inactive) | 38.5% (inactive) |
| COc1cc(CN2CCN(C(=O)CC(C)C)CC2)cc(OC)c1O | 642 | -11% (inactive) | -4.6% (inactive) | 99.7% | -52.5% (inactive) | 90.3% | -0.583 (inactive) | -2.8e-05 (inactive) | 0.00548 (inactive) | 5.89% (inactive) | 16% (inactive) |
| C=CCN(C(=O)CNC(=O)c1ccco1)C(C(=O)NC1CCCCC1)c1ccccc1F (centres undefined) | 398 | -1.6% (inactive) | 18.6% (inactive) | 106% | 5.7% (inactive) | 101% | -0.612 (inactive) | 1.7e-06 (inactive) | 0.00581 (inactive) | -3.24% (inactive) | 10.3% (inactive) |
| COc1ccc2c(c1OC)C(=O)OC2CC(=O)c1ccc(O)cc1 (centres undefined) | 556 | -1.1% (inactive) | -3.9% (inactive) | 114% | 43.4% (inactive) | 42.6% | -0.447 (inactive) | -4.1e-05 (inactive) | 0.00258 (inactive) | 4.78% (inactive) | 26.9% (inactive) |
| CCCCN(Cc1cc2cc(OC)ccc2[nH]c1=O)C(=O)c1ccccn1 | 339 | -17.9% (inactive) | -18.3% (inactive) | 101% | -11.8% (inactive) | 89.4% | -0.332 (inactive) | -6.3e-05 (inactive) | 0.00511 (inactive) | -4.21% (inactive) | 98.1% (active) |
| COc1ccc(-n2nnnc2SCC(=O)c2ccc(O)c(O)c2)cc1 | 344 | -6.5% (inactive) | 20.5% (inactive) | 91.8% | -74.4% (inactive) | 112% | -0.487 (inactive) | -0.000117 (inactive) | 0.00395 (inactive) | 13.7% (inactive) | 16.9% (inactive) |
| Cc1ccc(-c2nnc3c4ccccc4c(C)nn23)cc1NC(=O)c1ccco1 | 641 | -11% (inactive) | 17.5% (inactive) | 102% | -106% (inactive) | 115% | -0.602 (inactive) | 2.3e-05 (inactive) | 0.00729 (inactive) | -0.847% (inactive) | -4.54% (inactive) |
| COCCn1nnnc1CN(CCCN1CCOCC1)Cc1cc2c(C)ccc(C)c2[nH]c1=O | 612 | -8.8% (inactive) | -0.2% (inactive) | 112% | 19.5% (inactive) | 92.4% | -0.49 (inactive) | 3e-05 (inactive) | 0.00345 (inactive) | -10.5% (inactive) | 15.5% (inactive) |
| CCn1c(=N)n(CC(O)c2ccco2)c2ccccc21 (centres undefined) | 321 | -8.1% (inactive) | -20.7% (inactive) | 87.8% | -33% (inactive) | 110% | -0.358 (inactive) | -5.8e-05 (inactive) | 0.00623 (inactive) | 10.3% (inactive) | 24.1% (inactive) |
| CCN(CC(=O)NC1CCS(=O)(=O)C1)C(=O)C(c1ccccc1)c1ccccc1 (centres undefined) | 887 | 3.8% (inactive) | -12.1% (inactive) | 105% | -74.7% (inactive) | 130% | -0.261 (inactive) | -5e-05 (inactive) | 0.00562 (inactive) | 6.14% (inactive) | 5.12% (inactive) |
| COc1ccc(CN(C2CCCC2)S(=O)(=O)c2ccc(-n3cnnn3)cc2)cc1OC | 527 | -5.8% (inactive) | -15% (inactive) | 115% | -39.4% (inactive) | 124% | -0.57 (inactive) | -1.6e-05 (inactive) | 0.00406 (inactive) | 15.1% (inactive) | 18.9% (inactive) |
| Cc1ccc(-n2nc(C)c3cc(C(=O)O)sc32)cc1 | 369 | 6.3% (inactive) | 11.1% (inactive) | 90.3% | -140% (inactive) | 97.4% | -0.191 (inactive) | -5e-05 (inactive) | 0.00582 (inactive) | 12.6% (inactive) | 33.9% (inactive) |
| CCOc1ccc(Oc2nc(Nc3ccc(C)cc3)nc(N(C)C)n2)nn1 | 619 | -0.3% (inactive) | 25.8% (inactive) | 71.1% | -14.3% (inactive) | 106% | -0.491 (inactive) | -4.9e-05 (inactive) | 0.00543 (inactive) | -17.8% (inactive) | 1.23% (inactive) |
| CCOC(=O)Cc1nnc(NC(=O)c2ncn[nH]2)s1 | 343 | 0.2% (inactive) | -4.6% (inactive) | 99.8% | -5.5% (inactive) | 119% | -0.438 (inactive) | -5.2e-05 (inactive) | 0.00725 (inactive) | -0.284% (inactive) | 5.11% (inactive) |

Source: PubChem BioAssay
